Screens deposited in PubChem BioAssay by Corson Lab, School of Medicine, Indiana University.
FECH block: inhibitors of human ferrochelatase, primary screen, biochemical, purified FECH, Ni-mesoporphyrin absorbance. calls only at 10 µM (by protocol). 3.3% of 20,000 active. Ferrochelatase, mitochondrial (Homo sapiens), P22830. Ni-mesoporphyrin absorbance 550 nm;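 active = enzyme reaction rate more than 3 SD below the solvent-only control wells on the same plate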;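 also: lower slope than DMSO wells means FECH inhibition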
Target sequence (P22830 whole entry, looked up): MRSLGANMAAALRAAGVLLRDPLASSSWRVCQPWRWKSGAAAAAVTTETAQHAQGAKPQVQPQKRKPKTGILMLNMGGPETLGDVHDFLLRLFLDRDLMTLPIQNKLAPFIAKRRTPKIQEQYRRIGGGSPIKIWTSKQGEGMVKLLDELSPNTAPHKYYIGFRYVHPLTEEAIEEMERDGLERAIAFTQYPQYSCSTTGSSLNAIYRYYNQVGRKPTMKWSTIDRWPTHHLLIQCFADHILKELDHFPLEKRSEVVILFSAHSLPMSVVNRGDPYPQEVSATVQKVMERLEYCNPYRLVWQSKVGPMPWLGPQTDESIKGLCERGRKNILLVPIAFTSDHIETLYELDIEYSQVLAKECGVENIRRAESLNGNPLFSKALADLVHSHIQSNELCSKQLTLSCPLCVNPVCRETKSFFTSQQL
Calls only; i = inactive; + = active, no number. This excerpt belongs to a sample that is enriched for hits.

SMILES	FECH block
Cc1cc(C)n2c(SCc3cc(=O)n4oc(C)cc4n3)nnc2n1	i
CCOC(=O)c1cc2ccsc2n1CC(=O)Nc1ccccc1C(=O)OC	i
CCOC(=O)N1CCC(N[C@H]2COC[C@@H]2OCC)CC1	i
O=c1cc(CNc2ccc(F)cc2)nc2nc(NCc3ccc(F)cc3)[nH]n12	i
COc1ccc(Nc2cc(C)nc(Nc3ccc(NC(=O)c4ccccc4OC)cc3)n2)cc1	+
CCOc1ccc(N2CC(NC(=O)c3cccs3)CC2=O)cc1 (centres undefined)	i
CC(C)(C)c1cc(CN2CCc3[nH]cnc3C2c2ccncc2)[nH]n1 (centres undefined)	i
CCOc1ccc(CC(=O)NC2CC(=O)N(c3cccc(F)c3)C2)cc1 (centres undefined)	i
CCCc1cc(Sc2ccc(NC(=O)c3ccc(C)cc3)cc2)n2ncnc2n1	i
CC(C)(C)CNC(=O)c1[nH]cnc1C(=O)NC1CCCCC1	i
CCc1ccc(NCc2cc(=O)n3[nH]c(NCc4ccccc4)nc3n2)cc1	i
O=c1cc(CNc2cccc(C(F)(F)F)c2)nc2nc(NCc3ccccc3)[nH]n12	i
Cc1ccc(N(Cc2nc3nc(C)cc(C)n3n2)C(=O)Cc2ccc(Cl)cc2)cc1	+
CC(C)n1cnc2nc(CSc3ccccc3NC(=O)COc3ccccc3F)cc(=O)n21	+
O=C(Nc1ccc2nccnc2c1)c1cccc(CN2CCCC(O)C2)c1 (centres undefined)	i
CNC(=O)CCN(C)C(=O)C(O)c1ccc(C(F)(F)F)cc1 (centres undefined)	i
CCOc1ccc(NC(=O)CN2CCCN(Cc3cccc(C)c3)S2(=O)=O)cc1	+
Cc1cc(C)cc(NS(=O)(=O)c2cc(N3C(=O)CCS3(=O)=O)ccc2C)c1	i
O=C(c1csc(S(=O)(=O)NC2CC2)c1)N1CCCC1	i
Cc1ccc(NC(=O)CN2CCN(Cc3ccccc3)S2(=O)=O)cc1	i
Cc1ccc(Cl)cc1NCc1cc(=O)n2[nH]c(NCc3ccccc3)nc2n1	+
COc1ccc(-n2c(CN3CCN(S(=O)(=O)c4cc(F)cc(F)c4)CC3)nc3cccnc32)cc1	i
COCC(C)NC(=O)C(=O)NCc1n[nH]c(=O)c2ccccc12 (centres undefined)	i
CSc1nc(-c2ccc(Cl)cc2)c(C#N)c(N2CCN(c3cccc(C)c3)CC2)n1	i
Cc1ccc(NC(=O)CN2CCN(Cc3ccccc3C)S2(=O)=O)cc1	i
SMILES	FECH block
NC(=O)c1cc2c(s1)CCN(C(=O)c1ccc(CC3CCCNC3)cc1)C2 (centres undefined)	i
Cc1ccc(C2=CC(c3c(F)cccc3Cl)n3nc(NS(C)(=O)=O)nc3N2)cc1 (centres undefined)	+
CCc1ccc(-n2c(CN3CCN(S(=O)(=O)c4ccc(CC)cc4)CC3)nc3cccnc32)cc1	+
O=C(Cc1ccc(O)c(Cl)c1)N1CCCn2cncc2C1	i
Cc1cc2cc(C(=O)NCCSc3nccn3C)ccc2o1	i
C=CCN(C(=O)C1CCCN(c2ncnc3c2nc2n3CCCCC2)C1)c1ccccc1 (centres undefined)	i
Cc1cccc(CN2CCN(CC(=O)Nc3c(C)cc(C)cc3C)S2(=O)=O)c1	i
Cc1cc(C)cc(-n2c(CN3CCN(S(=O)(=O)c4ccc(C)cc4C)CC3)nc3cccnc32)c1	i
COc1cc(S(=O)(=O)N2CCN(c3nc(C)cc(Nc4ccccc4)n3)CC2)c(C)cc1C	i
O=C(NCCn1c(-c2ccncc2)nc2cccnc21)Nc1ccccc1Br	i
CCc1ccc(CNC(=O)c2cc3n(n2)CC(C)(C(=O)NCc2ccc(F)cc2)N(C)C3=O)cc1 (centres undefined)	i
CC(C)NC(=O)c1nc[nH]c1C(=O)NC1CCCC1	i
Cc1cccc(Nc2nc(-c3nnc(-c4cccc(C)c4)o3)nc3ccccc23)c1	i
Cc1ccc(C2=CC(c3ccccc3Cl)n3nc(NS(=O)(=O)c4ccccc4)nc3N2)cc1 (centres undefined)	+
Cc1noc(C)c1C1CCCN1C(=O)Cc1ccc2c(c1)NC(=O)CO2 (centres undefined)	i
CC(C)CNS(=O)(=O)c1ccc(N2C(=O)CCS2(=O)=O)cc1	i
CCOC(=O)c1c(NC(=O)c2ccc(Cl)cc2)sc2c1CCN(C(C)C)C2	i
CCc1ccc(-n2c(CN3CCN(S(=O)(=O)c4cc(C)ccc4C)CC3)nc3cccnc32)cc1	i
CCOc1ccc(-c2ccnc(CC3CCN(C)CC3)n2)cc1C(=O)O	i
O=c1cc(CNc2ccccc2)nc2nc(NCc3ccc(F)cc3)[nH]n12	i
FC(F)(F)c1ccc(-c2ccnc3[nH]ccc23)nc1	i
CN(C)c1ncnc2c1CCN(C(=O)c1c[nH]c3c(F)cccc3c1=O)C2	i
CSc1nc(NCCC2=CCCCC2)c(C#N)c(-c2ccccc2)n1	+
Cn1c(=O)n(Cc2cccc(F)c2)c(=O)c2cnc(-c3ccncc3)nc21	i
O=C(NC1CCCC1)c1nc[nH]c1C(=O)NCc1ccccc1	i
Cc1ccc(C2=CC(c3c(F)cccc3Cl)n3nc(NS(=O)(=O)c4ccccc4)nc3N2)cc1 (centres undefined)	i
CCCCCN(c1nc2nc(C)c(Cl)c(C)n2n1)S(=O)(=O)c1ccc(C)cc1	i
Cc1ccc(S(=O)(=O)Nc2cnc(N3CCCCCC3)c(C(=O)O)c2)cc1	i
Cc1ccccc1CN1CCN(Cc2ccccc2C)S1(=O)=O	+
